Screens as filed in PubChem BioAssay.
Sampled rows, rich in hits. Any-hit rate of the full collection: about 0.95%.
Fluorescein autfl: compound autofluorescence in fluorescein spectral region; Compound autofluorescence, 480/540 nm, fluorescein-equivalent; active compounds read high; max fluorescein-equivalent concentration, M; 59,000 compounds, 0.91% hits; AID 593; in the data active means max fluorescein-equivalent concentration above about 10 nM; inconclusive means between about 1.1 nM and that limit
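Compounds (23 nL) in 100 mM Tris pH 8.0, 15 min at room temperature, then fluorescence read at 480 nm excitation/540 nm emission. Signal converted to fluorescein-equivalent concentration from an on-plate fluorescein standard curve.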
A647 autofl: compound fluoresces in the A647 spectral region; Compound fluorescence, A647 channel (570/671 nm), Tris buffer; max dye-equivalent concentration, M; 59,000 tested, under 10 active
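Fluorescence read (570 nm ex, 671 nm em) after 15 min RT incubation of compounds in 100 mM Tris buffer, pH 8.0; values expressed as dye-equivalent concentration against a six-point A647 standard series on each plate.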
Resorufin autofl: resorufin region autofluorescence; max dye-equivalent concentration, M; 59,000 compounds, 0.04% hits; Compound fluorescence, resorufin region 547/598 nm, buffer; active compounds read high; AID 588
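Tris 100 mM pH 8.0; compound added, 15 min RT; CCD imager read, ex 547 nm/em 598 nm; signal normalized to resorufin standard curve (six concentrations per plate) as dye-equivalent concentration.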
A488 autofl: compound autofluorescence in A488 spectral region; compound autofluorescence, A488 spectral region, dye equivalency; Compound Type: qHTS ECL - MLSMR; max dye equivalency, M; 59,000 compounds, 0.1% hits; AID 591
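Readout is A488 dye-equivalent concentration, calibrated by a per-plate six-point Alexa 488 series. Compounds in 100 mM Tris buffer pH 8.0 were incubated 15 min at room temperature. Plates were imaged using 480 nm excitation/540 nm emission filters.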
Rhodamine autofl: rhodamine region autofluorescence | Rhodamine-region fluorescence, 547/598 nm, Tris buffer; active compounds read high | max dye-equivalent concentration, M | 59,000 compounds, 0.05% hits | AID 594; in the data active means max dye-equivalent concentration above about 11 nM; inconclusive means between about 1.1 nM and that limit
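Steps: pin-transfer compounds into pH 8.0 Tris (100 mM), hold 15 min at room temperature, image with a 547/598 nm filter pair, and convert intensities to rhodamine-equivalent concentration using a six-point on-plate rhodamine series.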
TexasRed autofl: compound fluoresces in the Texas Red spectral region; 59,000 compounds, 0.06% hits; Compound fluorescence, Texas Red channel, 547/618 nm; active compounds read high; AID 587; max dye-equivalent concentration, M; in the data active means max dye-equivalent concentration above about 10 nM; inconclusive means between about 1.1 nM and that limit
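qHTS profiling of intrinsic compound fluorescence; 100 mM Tris pH 8.0; 15 min RT; ex 547 / em 618 nm; response expressed as Texas Red dye-equivalent concentration from six-point plate standard.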
Hits are given with their value; - = inactive; ? = inconclusive. Unless noted, how the calls were made is not given here.

SMILES | Fluorescein autfl | A647 autofl | Resorufin autofl | A488 autofl | Rhodamine autofl | TexasRed autofl
Cc1oc(C)c2c(=O)ccc3c(c12)OC(N)=C(C#N)C3c1ccccc1 (stereo unspecified) | 1.1e-08M | - | - | - | - | -
COc1cccc(Nc2ncc3nc(C)c(=O)n(CCC#N)c3n2)c1 | ? | - | - | - | - | -
O=[n+]1c2c(n([O-])c3cc(F)ccc31)CCCC2 | - | - | - | - | - | -
CC(=O)Oc1ccc(/C=C\C(=O)C[C@@H]2O[C@@H](Oc3cc(OC(C)=O)c4c(c3)O[C@@H](c3ccc(OC(C)=O)cc3)CC4=O)[C@H](OC(C)=O)[C@H](OC(C)=O)[C@@H]2OC(C)=O)cc1 | 1.28e-08M | - | - | - | - | -
O=[n+]1c2c(n([O-])c3cc(F)c(N4CCCC4)cc31)CCC2 | 1.71e-07M | - | ? | ? | ? | ?
O=C1c2ccccc2-c2n[nH]c3cccc1c23 | 4.7e-08M | - | - | ? | - | -
CCOC(=O)CN=C1CC(C)(C)CC2=C1Sc1ncnc(N(C)C)c1N2 | 3.4e-08M | - | ? | ? | ? | -
CN(C)c1ccc(/C=C/c2cc[n+]([O-])cc2)cc1 | 2.85e-07M | - | - | 1.51e-08M | - | ?
Cc1ccc(C2NC(=O)c3c(sc4c3CCN(C)C4)N2)s1 (stereo unspecified) | 1.64e-08M | - | - | - | - | -
O=C(NCc1ccc2[nH]c3c(c2c1)CCCC3)N1CCOCC1 | 1.46e-08M | - | - | - | - | -
O=C1NC(=O)C(c2ccccc2)(c2ccccc2)N1 | ? | - | - | - | - | -
C[C@H]1CN(S(=O)(=O)c2cccc3cnccc23)CCN1 | - | - | - | - | - | ?
O=C1OC2(c3ccc(O)cc3Oc3cc(O)ccc32)c2c1c(-c1ccccc1)c(-c1ccccc1)c(-c1ccccc1)c2-c1ccccc1 | 4.81e-07M | - | ? | 2.29e-08M | ? | -
CCN(CC)c1ccc2c(c1)oc(=O)c1c(Cl)cc(=O)oc12 | 4.78e-07M | - | - | 2.5e-08M | - | -
CCOC(=O)N1CCc2c(sc3c2C(=O)NC(c2ccc(-c4ccc(Cl)cc4)o2)N3)C1 (stereo unspecified) | - | - | - | - | - | -
O=C(O)c1cc(O)c2c(c1)C(=O)c1cccc(O)c1C2=O | 8.63e-08M | - | - | ? | - | -
Cc1cc(=O)oc2c(CN3CCC(C)CC3)c(O)c(Cl)cc12 | 1.12e-08M | - | - | - | ? | -
CCN1C(=O)/C(=C2/SC(C)=C(C)N2CC)SC1=S | 7.1e-08M | - | - | ? | - | -
CCN1C(=S)SC(=O)C1=C1C=C(C)OC(C)=C1 | 1.72e-07M | - | - | ? | - | ?
CCCCOc1ccc(-c2c(C#N)c(N)nc(SCC(N)=O)c2C#N)cc1 | 1.01e-08M | - | - | - | ? | ?
CN1CCN(c2ncc3ncc(=O)n(-c4ccccc4)c3n2)CC1 | - | - | - | - | - | -
O=C1NC(c2ccccn2)Nc2sc3c(c21)CCC3 (stereo unspecified) | - | - | - | - | - | ?
CC(=O)[C@H]1[C@@H]2C(=O)N(c3cccc(Cl)c3)C(=O)[C@@H]2[C@H]2c3ccccc3C=CN21 | 1.78e-08M | - | - | - | - | -
N#CC(C(=O)OC1CCCCC1)c1nc2ccccc2nc1N1CCCCC1 (stereo unspecified) | 1.26e-08M | - | - | - | - | -
CN(C)c1ccc(N/C=C/C(=O)c2ccc(F)cc2)cc1 | 2.4e-08M | - | - | - | - | -
SMILES | Fluorescein autfl | A647 autofl | Resorufin autofl | A488 autofl | Rhodamine autofl | TexasRed autofl
CC(=O)c1sc2nc(-c3cccs3)cc(C(F)(F)F)c2c1N | 7.16e-08M | - | - | ? | - | -
Cn1cc[nH]c1=S | 2.2e-08M | - | - | - | - | -
CC(C)c1ccc(/C(C(=O)O)=C(\O)C(=O)O)cc1 | ? | - | - | - | - | -
O=c1c(-c2ccccc2)n[nH]c2ccccc12 | - | - | - | - | - | -
Nc1nc(N)c(N=Nc2ccc(C(=O)O)c(O)c2)c(N)n1 | 1.4e-08M | - | - | - | - | -
Cc1nn(-c2ccccc2)c(Cl)c1C1C(C#N)=C(N)OC2=C1C(=O)CCC2 (stereo unspecified) | ? | - | - | - | - | -
CCn1nc(C)c(/C=C2\CCCC3=C2OC(N)=C(C#N)C3c2c(C)nn(CC)c2C)c1C (stereo unspecified) | 2.42e-08M | - | - | - | - | -
N#[N+]c1ccc(Nc2ccccc2)cc1 | 1.28e-08M | - | - | - | - | -
O=C(c1cccc(F)c1)N1CCC2(CC1)CN(c1ccc(-c3ccccc3)cc1)C2 | - | - | - | - | - | -
CC(C)OC(=O)c1nn2c(C(F)(F)F)cc(-c3ccc(Br)o3)nc2c1Br | 1.6e-08M | - | - | - | - | -
CCOC(=O)c1cnc(-n2nc(C)cc2C)nc1N(CC)CC | 1.14e-08M | - | - | - | - | -
CN(C)c1ncc2nc(-c3cccs3)c(=O)n(C3CC3)c2n1 | 1.46e-08M | - | - | - | - | -
CCOC(=O)c1c(C)[nH]c(C=Nc2ccccc2)c1O | 1.7e-08M | - | - | - | - | ?
Cc1cc(OCC(=O)NCCN2CCOCC2)ccc1Br | 2.29e-08M | - | - | - | - | -
OC[C@@H]1O[C@@H](n2cnc3c(NC4CCCC4)ncnc32)[C@@H](O)[C@H]1O | ? | - | - | - | - | -
O=c1c2ccccc2oc2cc(O)c([C@@H]3COC[C@@H](CO)[C@@H](O)[C@@H](O)[C@H]3O)c(O)c12 | ? | - | - | - | - | -
C[C@@]12CC(=O)[C@@H]3[C@@H](CCC4=CC(=O)CC[C@]43C)[C@@H]1CC=C2CC(=O)O | ? | - | - | - | - | -
O=C(C[C@@H](c1ccccc1)N1CCCCC1)c1ccccc1 | ? | - | - | - | - | -
O=C(Nc1ccc2c(c1)OCO2)C1CCCN(c2nc3ccccc3s2)C1 (stereo unspecified) | ? | - | ? | - | 1.2e-08M | 2.6e-08M
CO[C@@H]1/C=C\O[C@]2(C)Oc3c(C)c(O)c4c(O)c(cc(O)c4c3C2=O)NC(=O)/C(C)=C\C=C/[C@H](C)[C@@H](O)[C@H](C)[C@H](O)[C@H](C)[C@H](OC(C)=O)[C@@H]1C | - | - | - | - | - | -
